Experimental findings from article PMC5700166 are described below.

Common to all, as to assay: protein-binding microarray (PBM); PBM: ~300 nM protein, 6 mM HEPES pH 7.8, 80 mM KCl, 0.5 mM EDTA, 0.5 mM EGTA, 6% glycerol, 35 ng/ul poly-dIdC, 1% milk, 1 h, room temperature; Ap Aiptasia and Nv Nematostella (sea anemones) / Co Capsaspora / Aq Amphimedon (sponge) / Dm Drosophila / Hu human; RHD is the Rel homology domain; high values mean tight binding
What all share (conditions): dsDNA, one strand shown

The target of one assay is T1, GST-Ap-NF-kB RHD (Exaiptasia pallida (Aiptasia), UniProt A0A913YAJ5 2-422).
T1 sequence: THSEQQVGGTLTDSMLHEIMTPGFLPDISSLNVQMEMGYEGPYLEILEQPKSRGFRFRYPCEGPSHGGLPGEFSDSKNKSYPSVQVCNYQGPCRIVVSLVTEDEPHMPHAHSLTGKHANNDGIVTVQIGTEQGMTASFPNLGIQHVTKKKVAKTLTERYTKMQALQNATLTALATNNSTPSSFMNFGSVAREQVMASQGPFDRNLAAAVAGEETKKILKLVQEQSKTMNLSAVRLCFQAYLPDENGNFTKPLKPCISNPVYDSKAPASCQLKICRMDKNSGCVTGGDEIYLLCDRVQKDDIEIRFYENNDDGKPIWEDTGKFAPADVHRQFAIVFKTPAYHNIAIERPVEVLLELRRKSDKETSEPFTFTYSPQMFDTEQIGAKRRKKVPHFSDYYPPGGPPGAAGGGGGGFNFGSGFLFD

For assay [1], the target named is T2, GST-Nv-NF-kB (Cys allele) (Nematostella vectensis, UniProt E5G601 2-411).
T2 sequence: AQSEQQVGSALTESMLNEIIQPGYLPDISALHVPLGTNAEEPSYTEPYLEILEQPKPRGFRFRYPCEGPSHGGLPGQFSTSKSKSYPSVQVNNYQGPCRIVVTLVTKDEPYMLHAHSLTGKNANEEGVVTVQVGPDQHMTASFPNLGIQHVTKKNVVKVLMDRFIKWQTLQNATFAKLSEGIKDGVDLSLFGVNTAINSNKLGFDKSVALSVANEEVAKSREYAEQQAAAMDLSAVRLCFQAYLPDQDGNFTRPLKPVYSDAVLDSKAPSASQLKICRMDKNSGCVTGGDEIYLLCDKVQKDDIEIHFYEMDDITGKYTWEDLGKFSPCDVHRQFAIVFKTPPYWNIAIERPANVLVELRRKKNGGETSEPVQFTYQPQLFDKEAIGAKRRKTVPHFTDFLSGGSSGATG

Assay [2] has as its target T3, GST-Nv-NF-kB (Ser allele) (Nematostella vectensis, UniProt A7UNT2 2-411).
T3 sequence: T2 sequence with Q21R, C66S, S207N, E215Q, V217A, E225K, A268E, D399E

The target of a further assay is T4, GST-Co-NF-kB (Capsaspora owczarzaki, UniProt F1ARL5 200-546).
T4 sequence: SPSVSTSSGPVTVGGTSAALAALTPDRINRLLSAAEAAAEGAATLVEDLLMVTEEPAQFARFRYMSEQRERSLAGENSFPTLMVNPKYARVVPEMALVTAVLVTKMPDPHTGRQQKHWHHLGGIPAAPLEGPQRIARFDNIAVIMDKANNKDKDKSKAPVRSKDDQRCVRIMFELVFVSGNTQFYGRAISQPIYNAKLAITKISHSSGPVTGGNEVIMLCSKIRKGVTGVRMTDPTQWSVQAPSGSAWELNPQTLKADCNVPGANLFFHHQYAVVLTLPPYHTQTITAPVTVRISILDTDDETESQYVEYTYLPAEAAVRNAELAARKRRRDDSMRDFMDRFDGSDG

A further assay has as its target T5, GST-Dm-Relish (Drosophila melanogaster, UniProt Q94527 99-473).
T5 sequence: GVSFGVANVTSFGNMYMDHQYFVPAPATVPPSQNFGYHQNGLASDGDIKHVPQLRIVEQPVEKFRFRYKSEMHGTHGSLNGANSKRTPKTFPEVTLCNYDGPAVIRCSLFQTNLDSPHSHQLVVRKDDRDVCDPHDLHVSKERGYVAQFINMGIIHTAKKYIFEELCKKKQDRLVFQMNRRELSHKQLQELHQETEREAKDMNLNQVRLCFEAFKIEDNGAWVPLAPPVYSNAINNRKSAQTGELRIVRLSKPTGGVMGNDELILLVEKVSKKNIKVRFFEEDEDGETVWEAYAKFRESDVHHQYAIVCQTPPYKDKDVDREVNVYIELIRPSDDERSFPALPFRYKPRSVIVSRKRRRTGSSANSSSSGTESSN

The target in the next assay is T6, GST-Aq-NF-kB (Amphimedon queenslandica, UniProt A9Y5G7 2-389).
T6 sequence: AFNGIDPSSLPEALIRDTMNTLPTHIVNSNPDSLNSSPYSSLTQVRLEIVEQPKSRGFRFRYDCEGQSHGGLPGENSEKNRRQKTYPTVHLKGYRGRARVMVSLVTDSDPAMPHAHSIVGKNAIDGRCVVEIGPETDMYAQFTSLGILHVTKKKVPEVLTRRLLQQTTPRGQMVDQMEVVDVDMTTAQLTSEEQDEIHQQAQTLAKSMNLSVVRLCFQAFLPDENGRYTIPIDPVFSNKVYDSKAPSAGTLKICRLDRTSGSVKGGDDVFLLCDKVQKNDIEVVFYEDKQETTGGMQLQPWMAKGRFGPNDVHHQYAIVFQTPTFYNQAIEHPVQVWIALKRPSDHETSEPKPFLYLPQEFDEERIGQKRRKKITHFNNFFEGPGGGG

The target in another assay is GST-Hu-p50 (Homo sapiens, UniProt P19838 7-356).
Chain of GST-Hu-p50 (P19838 7-356): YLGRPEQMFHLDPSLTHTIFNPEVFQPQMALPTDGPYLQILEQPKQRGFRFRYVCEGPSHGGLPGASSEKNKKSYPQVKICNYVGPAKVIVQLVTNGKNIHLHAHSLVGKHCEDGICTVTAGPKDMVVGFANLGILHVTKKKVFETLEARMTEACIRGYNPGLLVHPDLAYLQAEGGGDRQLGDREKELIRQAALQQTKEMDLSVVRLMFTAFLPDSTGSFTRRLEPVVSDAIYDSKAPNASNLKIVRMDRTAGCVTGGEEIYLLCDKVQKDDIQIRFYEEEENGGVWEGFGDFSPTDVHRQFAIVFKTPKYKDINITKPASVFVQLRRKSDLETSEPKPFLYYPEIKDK

Substitutions are numbered along the chain they refer to.

Turning to “CCGATTAACATCAGGGATATCCCTGATGTTAATCGGGTCTTGATTCGCTTGACGCTGCTG”, the binding signal amounted to 6.62 z-score with GST-Ap-NF-kB RHD; 6.52 z-score in assay [1]; 4.4 z-score in assay [2]; 3.18 z-score with GST-Co-NF-kB; 7.32 z-score in the assay with GST-Dm-Relish; 7.89 z-score in the assay with GST-Aq-NF-kB. The sequence also yielded a binding signal with GST-Hu-p50 of 3.87 z-score.
“CCGATTAACATCAGGGGAAATAATGATGTTAATCGGGTCTTGATTCGCTTGACGCTGCTG”: the binding signal came out at 6.88 z-score in the assay with GST-Ap-NF-kB RHD; 8.65 z-score in assay [1]; 11.6 z-score in assay [2]; 9 z-score in the assay with GST-Co-NF-kB; 5.53 z-score in the assay with GST-Dm-Relish; 5.68 z-score with GST-Aq-NF-kB. The same sequence had a binding signal with GST-Hu-p50 of 6.58 z-score.
As for “CCGATTAACATCAGGGAGTCCCCTGATGTTAATCGGGTCTTGATTCGCTTGACGCTGCTG”, the binding signal amounted to 10.9 z-score in the assay with GST-Ap-NF-kB RHD; 8.88 z-score in assay [1]; 7.04 z-score in assay [2]; 4.05 z-score with GST-Co-NF-kB; 10.7 z-score in the assay with GST-Dm-Relish; 9.35 z-score with GST-Aq-NF-kB. The sequence further came in with a binding signal with GST-Hu-p50 of 6.52 z-score.
For “CCGATTAACATCAGGATTCTCCCTGATGTTAATCGGGTCTTGATTCGCTTGACGCTGCTG”, the binding signal in the assay with GST-Ap-NF-kB RHD amounted to 3.03 z-score; in assay [1], 4.71 z-score; in assay [2], 3.05 z-score; in the assay with GST-Co-NF-kB, 1.79 z-score; with GST-Dm-Relish it was 1.49 z-score; with GST-Aq-NF-kB, 6.5 z-score. Besides, the binding signal with GST-Hu-p50 is 3.33 z-score.
For the sequence “CCGATTAACATCAGGGGGTTTGATGATGTTAATCGGGTCTTGATTCGCTTGACGCTGCTG”, the binding signal with GST-Ap-NF-kB RHD amounted to 6.11 z-score; in assay [1], 4.29 z-score; in assay [2], 6.14 z-score; with GST-Co-NF-kB it was 1.61 z-score; in the assay with GST-Dm-Relish it was 5.81 z-score; in the assay with GST-Aq-NF-kB it was 4.09 z-score. The same sequence had a binding signal with GST-Hu-p50 of 6.03 z-score.
With “CCGATTAACATCAGGACTCCCCCTGATGTTAATCGGGTCTTGATTCGCTTGACGCTGCTG”, the binding signal with GST-Ap-NF-kB RHD amounted to 8.82 z-score; in assay [1], 7.17 z-score; in assay [2] it was 6.45 z-score; with GST-Co-NF-kB, 4.97 z-score; with GST-Dm-Relish, 8.9 z-score; with GST-Aq-NF-kB it was 9.21 z-score. The binding signal with GST-Hu-p50 was 6.59 z-score.
For the sequence “CCGATTAACATCAAGATTTCCCATGATGTTAATCGGGTCTTGATTCGCTTGACGCTGCTG”, the binding signal with GST-Ap-NF-kB RHD was found to be 2.43 z-score; in assay [1], 4.42 z-score; in assay [2], 4.61 z-score; with GST-Co-NF-kB it was 4.11 z-score; with GST-Dm-Relish, 2.29 z-score; with GST-Aq-NF-kB, 3.35 z-score. For the same sequence, the binding signal with GST-Hu-p50 came to 3.33 z-score.
Regarding “CCGATTAACATCAGATATCCCCCTGATGTTAATCGGGTCTTGATTCGCTTGACGCTGCTG”, the binding signal with GST-Ap-NF-kB RHD is 7.25 z-score; in assay [1], 6.62 z-score; in assay [2], 7.52 z-score; with GST-Co-NF-kB, 6.39 z-score; with GST-Dm-Relish, 5.78 z-score; with GST-Aq-NF-kB it was 5.89 z-score. The sequence further yielded a binding signal in the assay with GST-Hu-p50 of 5.59 z-score.
Regarding “CCGATTAACATCAGAAACTCCCCTGATGTTAATCGGGTCTTGATTCGCTTGACGCTGCTG”, the binding signal in the assay with GST-Ap-NF-kB RHD turned out to be 8.69 z-score; in assay [1], 7.68 z-score; in assay [2], 7.84 z-score; with GST-Co-NF-kB it was 5.37 z-score; in the assay with GST-Dm-Relish, 7.08 z-score; with GST-Aq-NF-kB, 7.47 z-score. The binding signal with GST-Hu-p50 was 6.42 z-score.
Consider “CCGATTAACATCACCGTGGGAAATGATGTTAATCGGGTCTTGATTCGCTTGACGCTGCTG”, for which the binding signal amounted to 1.9 z-score in the assay with GST-Ap-NF-kB RHD; 2.4 z-score in assay [1]; 2.68 z-score in assay [2]; 3.18 z-score with GST-Co-NF-kB; 1.32 z-score in the assay with GST-Dm-Relish; 1.95 z-score in the assay with GST-Aq-NF-kB. For the same sequence, in the assay with GST-Hu-p50, the binding signal came out at 2.29 z-score.
As to “CCGATTAACATCAGGGGGAAATATGATGTTAATCGGGTCTTGATTCGCTTGACGCTGCTG”, the binding signal in the assay with GST-Ap-NF-kB RHD came to 7.3 z-score; in assay [1], 8.58 z-score; in assay [2], 10.6 z-score; in the assay with GST-Co-NF-kB, 11.1 z-score; with GST-Dm-Relish it was 4.77 z-score; with GST-Aq-NF-kB, 6.38 z-score. The binding signal in the assay with GST-Hu-p50 turned out to be 7.38 z-score.
In the case of “CCGATTAACATCAGGGAAACACATGATGTTAATCGGGTCTTGATTCGCTTGACGCTGCTG”, the binding signal turned out to be 2.17 z-score with GST-Ap-NF-kB RHD; 2.95 z-score in assay [1]; 3.46 z-score in assay [2]; 3.05 z-score in the assay with GST-Co-NF-kB; 6.06 z-score in the assay with GST-Dm-Relish; 3.52 z-score with GST-Aq-NF-kB. Moreover, the binding signal with GST-Hu-p50 was 1.39 z-score.
